GluA2 TARP mod = modulators of GluA2-stargazin AMPA receptor complexes, primary screen, cell-based, membrane potential dye. Voltage-dependent calcium channel gamma-2 subunit (Mus musculus) + Glutamate receptor 2 …. HEK293 GluA2+stargazin, membrane potential dye (FDSS), glutamate EC50; hits were called plate by plate, in both directions. calls only at 30 µM. 40,000 tested, 3.5% active. AID 1259245, 2017;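 active = any of four per-well response measures lying three or more SD from its plate-wide compound average, in either direction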
Target sequence (O88602 whole entry, looked up): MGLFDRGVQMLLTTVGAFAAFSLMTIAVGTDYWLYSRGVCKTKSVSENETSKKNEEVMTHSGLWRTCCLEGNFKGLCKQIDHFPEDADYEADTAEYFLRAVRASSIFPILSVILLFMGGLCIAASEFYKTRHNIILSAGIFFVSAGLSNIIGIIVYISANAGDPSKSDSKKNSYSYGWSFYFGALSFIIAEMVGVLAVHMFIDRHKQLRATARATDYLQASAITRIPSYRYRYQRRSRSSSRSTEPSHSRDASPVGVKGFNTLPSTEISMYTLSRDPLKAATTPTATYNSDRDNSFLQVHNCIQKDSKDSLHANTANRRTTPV
Target sequence (P19491 whole entry, looked up): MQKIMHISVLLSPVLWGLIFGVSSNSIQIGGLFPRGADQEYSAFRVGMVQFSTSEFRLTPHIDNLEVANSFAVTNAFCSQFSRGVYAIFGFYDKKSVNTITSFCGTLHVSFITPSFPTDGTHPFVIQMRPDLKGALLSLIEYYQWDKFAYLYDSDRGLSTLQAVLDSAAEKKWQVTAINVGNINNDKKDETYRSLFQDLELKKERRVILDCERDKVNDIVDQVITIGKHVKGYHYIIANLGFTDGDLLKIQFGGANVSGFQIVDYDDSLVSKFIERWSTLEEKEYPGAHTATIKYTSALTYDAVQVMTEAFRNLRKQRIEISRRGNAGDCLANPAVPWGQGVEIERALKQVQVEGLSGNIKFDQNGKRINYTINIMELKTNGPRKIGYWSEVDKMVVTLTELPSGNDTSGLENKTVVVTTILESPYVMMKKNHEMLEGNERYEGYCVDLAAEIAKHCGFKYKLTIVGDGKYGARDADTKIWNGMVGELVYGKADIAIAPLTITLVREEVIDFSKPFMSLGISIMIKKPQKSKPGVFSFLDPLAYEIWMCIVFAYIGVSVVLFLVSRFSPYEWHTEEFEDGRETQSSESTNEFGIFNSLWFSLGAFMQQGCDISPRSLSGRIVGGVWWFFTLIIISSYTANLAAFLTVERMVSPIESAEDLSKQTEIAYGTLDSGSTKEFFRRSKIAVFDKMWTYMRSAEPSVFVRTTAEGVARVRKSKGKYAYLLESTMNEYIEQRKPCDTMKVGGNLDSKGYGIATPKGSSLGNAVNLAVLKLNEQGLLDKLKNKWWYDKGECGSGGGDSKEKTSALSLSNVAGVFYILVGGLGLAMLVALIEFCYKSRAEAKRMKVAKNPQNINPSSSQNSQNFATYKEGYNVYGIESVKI
GIRK2 act = activators of NPY4-receptor-primed GIRK2 channels, summary, cell-based, HEK293, thallium flux | HEK293 GIRK2/NPY4 cells, thallium flux fluorescence | G protein-activated inward rectifier potassium channel 2 (Homo sapiens), P48051 | activation (% efficacy), % for hits at 37.5 µM | 34,000 tested, under 10 active | AID 1259324, 2017;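 active = primary screen hit, no activity in plain HEK293 cells, and in GIRK2-only cells above 5% efficacy rising with concentration; inactive = the rest, including fluorescent compounds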;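 note: efficacy is normalized control-subtracted fluorescence 15 s after thallium addition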
Of the large screens only hits and unclear results are named; the others gave an inactive call. Many of the other results were omitted from the sample, so hits are more common in it than they were.

COc1ccc(NC(=O)c2ccc(Cl)c(S(=O)(=O)N3CCCC3)c2)c(OC)c1	none (no result: GIRK2 act)
CC(C)Sc1cccc(C(=O)Nc2sccc2C(N)=O)c1	GluA2 TARP mod active (no result: GIRK2 act)
CCNc1cc(NCCNS(=O)(=O)N(C)C)nc(C)n1	none (no result: GluA2 TARP mod)
O=C(NCc1cccc2ccccc12)NCC1CCN(C(=O)COc2ccccc2)CC1	GluA2 TARP mod active
CCOc1ccccc1NC(=O)Cn1c(C)cc(C)c(-c2nc(-c3ccc(Cl)cc3)no2)c1=O	GluA2 TARP mod active (no result: GIRK2 act)
COc1ccc(-c2c(NC(=O)c3ccco3)sc3ccccc3c2=O)cc1OC	GluA2 TARP mod active
O=c1ccc(-c2ccco2)nn1CCCNS(=O)(=O)c1ccc2c(c1)CCCC2	GluA2 TARP mod active
Cc1ccc(Cl)cc1N1CCN(C(=O)c2cc3cc(Br)ccc3oc2=O)CC1	none
O=C(NCCOc1ccc2nnc(-c3ccccc3)n2n1)Nc1ccccc1	none
CCc1ccc(S(=O)(=O)NCC2COC3(CCCCC3)O2)s1 (stereo not drawn)	none
CC1Cc2cc(-c3cc(CC(=O)NCc4cc(-c5cccs5)on4)no3)ccc2O1 (stereo not drawn)	none
CCCCS(=O)(=O)N1CCN(c2ccc(-n3nc(C)c(C)c3C)nn2)CC1	none
CCCOc1ccc(N2CCN(C(=O)c3ccc(OC)c(OC)c3)CC2)nn1	none (no result: GluA2 TARP mod)
C=CCN1C(=O)SC(CC(=O)Nc2ccc(C(=O)OC)cc2)C1=O (stereo not drawn)	none
CC1(C)CC(=O)C2=C(C1)NC1=C(C(=O)c3ccccc31)C2c1cccnc1 (stereo not drawn)	none (no result: GIRK2 act)
Cc1cc2nc(N(CCN3CCOCC3)C(=O)c3ccc4ncsc4c3)sc2cc1C	none
Cc1ccc(S(=O)(=O)NCc2ccccc2)c(C)c1N(C)S(=O)(=O)c1ccccc1	none (no result: GIRK2 act)
CCOc1cccc2sc(N(Cc3ccncc3)C(=O)c3ccc(S(=O)(=O)N(C)C)cc3)nc12	none (no result: GluA2 TARP mod)
Cn1nnc2c(N3CCC(O)CC3)ncnc21	none
O=C(C1CC1)N1CCc2ccc(NS(=O)(=O)c3ccc(Cl)cc3)cc21	none
O=C(Nc1cccc([N+](=O)[O-])c1)c1ccc(=O)n(Cc2cccc([N+](=O)[O-])c2)c1	none
O=C(Cc1c[nH]c2ccccc12)N1CCN(c2cc(-c3cccnc3)[nH]n2)CC1	none (no result: GluA2 TARP mod)
CCOc1ccc(-c2cc(=O)n(CC(=O)N3CCC(C)CC3)cn2)cc1	none (no result: GluA2 TARP mod)
Brc1cccc(-c2nnc3sc(-c4cccnc4)nn23)c1	GluA2 TARP mod active
O=C(NCC(O)c1ccsc1)C1CC1 (stereo not drawn)	none
O=C(CN1CCN(c2ccc(F)c(F)c2)C1=O)Nc1cccc2nsnc12	none
CCOc1cc(C)ccc1S(=O)(=O)N1CC(C)CC(C)C1 (stereo not drawn)	GluA2 TARP mod active (no result: GIRK2 act)
O=C(Nc1ccc(Cl)cc1)c1ccc(=O)n(Cc2cccc(Cl)c2)c1	none
O=C(c1cc2cc([N+](=O)[O-])ccc2s1)N(CCN1CCOCC1)c1nc2ccc(F)cc2s1	GluA2 TARP mod active (no result: GIRK2 act)
CC1(C)CC(=O)c2sc(NC(=O)C3CCN(S(C)(=O)=O)CC3)nc2C1	none (no result: GluA2 TARP mod)
Cc1[nH]c(=O)[nH]c(=O)c1CC(=O)Nc1ccc2c(c1)Cc1ccccc1-2	none
Cc1ccc(-n2c(-c3ccccc3)cn3c4c(=O)n(CCN5CCOCC5)c(=O)n(C)c4nc23)cc1	none (no result: GIRK2 act)
CC(=O)Nc1ccc(S(=O)(=O)Nc2ccc3c(c2)N(C(=O)C2CC2)CC3)cc1	none
CCc1cccc2sc(N(Cc3ccncc3)C(=O)c3ccc(C#N)cc3)nc12	GluA2 TARP mod active
Cc1cc(C)cc(OCCNC(=O)c2cccs2)c1	none
O=C(CCn1ccc(=O)[nH]c1=O)NCc1n[nH]c(=O)c2ccccc12	none
CCCS(=O)(=O)N1CCCc2cc(NS(=O)(=O)c3cc(C)ccc3OC)ccc21	GluA2 TARP mod active (no result: GIRK2 act)
COc1ccc(-c2ccc(N3CCC(C(=O)NC4CC4)CC3)nn2)cc1	GluA2 TARP mod active
Cn1c(O)c(N=Nc2nc3c(c(=O)n(Cc4ccccc4)c(=O)n3C)n2C)c(=O)n(C)c1=O	GluA2 TARP mod active (no result: GIRK2 act)
Cc1nn(C2CCS(=O)(=O)C2)c2nc(-c3cccs3)cc(C(=O)Nc3ccc(F)cc3)c12 (stereo not drawn)	none
Cc1cc([N+](=O)[O-])ccc1NC(=O)c1ccc(=O)n(Cc2ccccc2)c1	none
Cc1cn2c3c(=O)[nH]c(=O)n(C)c3nc2n1CCCN1CCOCC1	GluA2 TARP mod active
COC(=O)c1sccc1S(=O)(=O)N(CC(=O)Nc1ccc(OC)cc1)c1ccc(Cl)cc1	GluA2 TARP mod active
COc1ccc(-c2ccc(N3CCC(C(=O)NCCc4c[nH]c5ccccc45)CC3)nn2)cc1	GluA2 TARP mod active
O=S(=O)(Nc1ccc(Br)cc1)N1CCOCC1	none (no result: GIRK2 act)
COc1ccc(-c2ccc(N3CCC(C(=O)N4CCN(C)CC4)CC3)nn2)cc1	none
O=C(N1CCC(c2nnc(-c3ccc(F)cc3)o2)CC1)C1(c2cccs2)CCCC1	GluA2 TARP mod active
O=[N+]([O-])c1ccc(-c2noc(-c3cc(Cl)ccc3Cl)n2)cc1	none (no result: GIRK2 act)
CCCCn1c(NCCCN2CCOCC2)nc2c1c(=O)[nH]c(=O)n2C	none
Cc1ccc2nc3c(cc(C(=O)NCCCN4CCOCC4)n3Cc3ccccc3)c(=O)n2c1	none
COc1cc(C(=O)Nc2c(C(C)C)cccc2C(C)C)cc(OC)c1OC	GluA2 TARP mod active
O=S(=O)(NCC1COC2(CCCCC2)O1)c1cccc2ccccc12 (stereo not drawn)	GluA2 TARP mod active (no result: GIRK2 act)
O=C(NCCOc1ccc2nnc(-c3cccc(F)c3)n2n1)c1cc(-c2ccccc2)n[nH]1	GluA2 TARP mod active
O=C(Cc1cc(-c2ccc3c(c2)OCO3)on1)NCc1cccs1	none
O=C(NCCc1ccccc1)C(=O)NCC1CCN(C(=O)COc2ccccc2)CC1	GluA2 TARP mod active
O=C(NCCc1ccccc1)NCC1CCN(C(=O)COc2ccccc2)CC1	none
COc1ccc(-c2nnc3ccc(OCCNC(=O)c4ccccc4)nn23)cc1OC	none
CCOc1cc(C)ccc1S(=O)(=O)N1CCCCC1	none (no result: GIRK2 act)
COc1ccc(CC(=O)NCC(O)c2sccc2C)cc1OC (stereo not drawn)	none
CC1Cc2cc(-c3cc(CC(=O)NCc4ccco4)no3)ccc2O1 (stereo not drawn)	GluA2 TARP mod active
CCCOc1ccc(S(=O)(=O)Nc2ccc3c(c2)NC(=O)C(C)(C)CO3)cc1	GluA2 TARP mod active (no result: GIRK2 act)
Cc1cc(NC(=O)c2c(F)cccc2F)n(-c2nc3c(cnn3-c3cccc(C)c3C)c(=O)[nH]2)n1	none (no result: GluA2 TARP mod)
O=C(Cc1ccc(F)cc1)NNC(=O)c1cccn(Cc2ccc(Cl)c(Cl)c2)c1=O	none
Cc1ccc(C(CNC(=O)c2cccc(C(F)(F)F)c2)N2CCOCC2)cc1 (stereo not drawn)	none
CCOc1cccc2sc(NC(=O)c3cc(C)nn3CC)nc12	GluA2 TARP mod active (no result: GIRK2 act)
CCOCCN1N=C(c2ccc(F)cc2)Cn2c1nc1c2c(=O)n(C)c(=O)n1C	none (no result: GIRK2 act)

Source: PubChem
